Most compounds without a hit are left out; they make up all but 3.6% or so of the library.
NPSR antagonist – antagonists of human neuropeptide S receptor cAMP signaling; AID 1461; CHO-NPSR cells, cAMP TR-FRET, antagonist mode; Potency, µM (top dose mostly 38.3 µM), hits mostly inhibitors; 220,000 compounds, 1% hits; also: nearly all actives have a fitted effect of over 50% in size
GCN5L2 inh – blocks human GCN5L2 histone acetyltransferase; Potency, µM (top dose mostly 58.9 µM), usual class: inhibitors; 390,000 compounds, 0.21% hits; Q92830; GCN5L2 HAT assay, ThioGlo1 CoA-SH fluorescence
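Compounds, pin-transferred from DMSO stocks, meet 20nM GCN5L2 for 15 min before the reaction begins with H3(1-25) peptide (75uM) and acetyl-CoA (70uM). Thiol-reactive ThioGlo1 reports CoA release over 20 min at room temperature.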
Sfp inh – inhibitors of Bacillus subtilis Sfp phosphopantetheinyl transferase. Q9F4F7. Biochemical Sfp PPTase activity, qHTS. Potency, µM, actives largely listed as inhibitors. 310,000 compounds, 3.5% hits. AID 1490;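 also: the enzyme is Sfp with the accession as filed and its product quenches rhodamine fluorescence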
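Reaction rates are the 30-min fluorescence difference (ex 525, em 598 nm) in wells containing 15 nM Sfp, 5 uM rhodamine-CoA and 12.5 uM BHQ-2-YbbR at pH 7.6 with 10 mM MgCl2.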
KDM4E inh – inhibitors of human JMJD2E histone demethylase; B2RXH2; JMJD2E catalytic domain, FDH-coupled NADH fluorescence (FDH is formaldehyde dehydrogenase); Potency, µM (top dose mostly 57.1 µM), most hits filed as inhibitors; 230,000 compounds, 1.6% hits; AID 2147; active = well fitted inhibition curve with a large enough effect, not every such curve was filed as active; inconclusive = small, poorly fitted or top-dose-only effect, or another doubt; inactive = no such curve, though single readings can be large or run the other way; also: nearly all actives have a fitted effect of over 50% in size
Target sequence (B2RXH2 1-337 limits assumed): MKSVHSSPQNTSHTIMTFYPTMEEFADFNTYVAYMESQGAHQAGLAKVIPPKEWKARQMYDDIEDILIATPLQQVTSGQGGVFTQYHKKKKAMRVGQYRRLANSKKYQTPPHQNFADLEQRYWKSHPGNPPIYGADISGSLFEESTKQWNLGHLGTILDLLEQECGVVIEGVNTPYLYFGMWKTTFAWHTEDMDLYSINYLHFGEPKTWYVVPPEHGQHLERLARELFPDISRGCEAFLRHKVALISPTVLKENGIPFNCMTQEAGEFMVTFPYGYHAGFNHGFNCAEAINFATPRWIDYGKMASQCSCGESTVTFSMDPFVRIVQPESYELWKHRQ
Epigenetic derep – epigenetic control regulation, reporter derepression. 280,000 compounds, 0.2% hits. murine LDR cells, GFP reporter derepression, 30 h. AID 1865. Potency, µM (highest dose often 53.9 µM), actives largely listed as activators; also: nearly all actives have a fitted effect of over 60% in size
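Readout is the number of GFP-expressing murine LDR cells, counted by cytometry following washing. Cells were treated with compound for 30 h at 37 C; the stably integrated CMV-GFP locus is normally silent.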
IMPase Li cell – IMPase inhibition in cells with lithium potentiation; CHO-M1 cells, IP1 TR-FRET (IP-One), carbachol + lithium; Potency, µM (titrated, usually from 59.4 µM), most hits filed as inhibitors; 210,000 compounds, 0.35% hits; AID 1457;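 also: IP1 builds up when IMPase is blocked and the TR-FRET signal falls; nearly all actives have a fitted effect of over 50% in size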
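Concentration–response in CHO-M1 cells, lithium-potentiated; 30 min at 37C. IP1 detected by competitive TR-FRET after 10 min lysis at RT. Hill-fitted AC50.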
Numbers stand for hits; 0 = inactive; ? = inconclusive; - = no result shown; ! = a repeat was not active. Unless noted, calls follow the shape of the dose curve; as a rule, active = well fitted curve in the direction sought with a large enough effect; inconclusive = small, poorly fitted or top-dose-only effect, or another doubt; inactive = no such curve, though single readings can be large; an effect the other way counts as inactive or inconclusive.

SMILES	NPSR antagonist	GCN5L2 inh	Sfp inh	KDM4E inh	Epigenetic derep	IMPase Li cell
CC(=O)n1c(COS(C)(=O)=O)nc2ccccc21	-	-	-	-	-	0
COc1ccc(NC(=O)CN2CCN(Cc3ccccc3)CC2)cc1	-	0	0	-	-	-
C=CCN1CCc2cc(O)c(O)cc2[C@H](c2ccccc2)C1	-	-	?	25µM	0	0
CC1=CC23C(=O)C(C=C(CO)[C@@H](O)[C@]2(O)[C@H]1O)[C@H]1[C@@H](C[C@H]3C)C1(C)C (stereo partly specified)	-	0	0	-	-	-
Cc1nn(Cc2ccc(F)cc2)c(Cl)c1/C=N/NC(=O)c1ccccc1	0	0	0	?	0	0
O=C(O)CCN1C(=O)C(=C2CCCCCC2)SC1=S	0	0	50.1µM	?	0	0
CCCC(=O)Nc1nc(C)c(C(C)=O)s1	0	0	0	0	0	8.9µM
Cc1cc(NC(=O)c2cc([N+](=O)[O-])cc([N+](=O)[O-])c2C)no1	0	0	79µM	0	0	0
COC(=O)c1sc(=S)sc1C(=O)OC	0	0	0	0	0	0
Cc1nc(-n2nc(C)c(Cc3ccccc3Cl)c2C)sc1C(=O)Nc1ccccc1F	-	0	-	-	0	-
COC(=O)c1ccncc1N	0	0	0	?	0	0
C#CCOCCOCCOCCNc1nc(N2CCN(C(=O)[C@H](CCCCN)n3cc([C@@H](N)C(C)CC)nn3)CC2)nc(N2CCN(C(=O)[C@H](CCCCN)n3cc([C@@H](N)CO)nn3)CC2)n1 (stereo partly specified)	0	0	0	20µM	0	0
COC(=O)C1=C(C(=O)OC)SC(=C2C(=S)C(C)(C)N(C(=O)C3CC3)c3ccccc32)S1	13µM	0	0	0	0	0
C=CC#CC1(O)CC(C)[N+](C)(C)CC1C (stereo unspecified)	0	0	39.8µM	0	0	0
CN(Cc1ccco1)c1nc(-c2ccccc2C(F)(F)F)nc2ccccc12	-	0	0	-	-	0
Cc1cc(-c2n[nH]c(=S)n2/N=C/c2ccc(Br)s2)n[nH]1	0	0	0	0	0	0
Cc1ccc(NC(=O)CSc2ncnc3c2sc2ccccc23)cc1C	-	0	-	-	?	-
COC(=O)c1ccccc1SC(CC(=O)c1ccccc1)c1ccc(F)cc1 (stereo unspecified)	0	0	0	0	22µM	-
O=c1cc(CO)oc2ccccc12	-	0	-	-	-	-
CC(NCc1ccc(S(N)(=O)=O)cc1)C(=O)N1CCc2ccccc21 (stereo unspecified)	0	0	0	0	0	-
Cc1cc(C(c2nnnn2Cc2ccccc2)N2CCOCC2)c(C)n1-c1ccc2c(c1)OCO2 (stereo unspecified)	0	0	28.2µM	?	?	0
COc1ccc(CNC(=O)c2cc3ccccn3n2)cc1OC	-	0	-	-	0	-
Cc1ccccc1NCc1nc2ccccc2n1C	-	0	0	-	-	-
COc1ccc(OC)c(S(=O)(=O)Nc2ccc(O)c3ccccc23)c1	0	?	20µM	?	0	0
COc1ccc(-c2nc(C)c(CCNC(=O)c3cccc(C)c3)s2)cc1OC	-	0	-	-	0	-
SMILES	NPSR antagonist	GCN5L2 inh	Sfp inh	KDM4E inh	Epigenetic derep	IMPase Li cell
CC1=NN(c2ccccc2)C(=O)C1C=Nc1ccccc1O (stereo unspecified)	0	0	0	32µM	0	-
CC(C)Cc1cc(C(=O)Nc2sc3c(c2C#N)CCCC3)no1	0	0	0	0	0	0
C/C=C\C=C\C(=O)Nc1cccc(C2=NOC3(C2)C[C@@H](C(N)=O)N(C(=O)C(c2ccccc2)c2ccccc2)C3)c1 (stereo partly specified)	0	0	18µM	0	0	-
Cc1noc(C)c1-c1ccc2ncnc(NCc3ccco3)c2c1	-	-	0	-	-	-
Cc1ccc(Nc2nc(NCCO)c3ccccc3n2)cc1C	-	0	79µM	-	-	-
CC(C)N=c1scc(-c2cccs2)n1/N=C/c1ccc(O)c(O)c1O	?	0	11µM	28µM	0	0
COc1cc(/C=N/NS(=O)(=O)c2ccc(C)c([N+](=O)[O-])c2)cc([N+](=O)[O-])c1O	-	0	0	-	-	-
Cc1cccn2c(=O)c(/C=C3\SC(=S)NC3=O)c(NCCCN3CCOCC3)nc12	0	0	4µM	0	?	-
